Experimental data reported in PubChem BioAssay (NCI).
The panel holds about 79,000 compounds, 15% with a hit somewhere; the sample as a whole holds those more often. No stated cut-off is given here; in the data, active means growth inhibition above about 70%; inactive means the rest.

How the values were obtained:
[1] = NCI Yeast Anticancer Drug Screen. Data for the rad50 strain (AID 155);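 further: 0% = growth of vehicle-only cultures of the same strain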; details: S. cerevisiae rad50 strain growth inhibition; at 50.0 µM; stronger effect = higher value
In short: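 Relative growth inhibition (compound vs vehicle) was measured in yeast with a defined repair-gene alteration.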

[2] = NCI Yeast Anticancer Drug Screen. Data for the mec2-1 strain (AID 157); details: S. cerevisiae mec2-1 strain, at 50.0 µM, stronger effect = higher value
In short: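 Cells of the genetically defined mec2-1 yeast strain are incubated with test compound. Inhibition of growth is calculated against vehicle-treated controls.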

[3] = NCI Yeast Anticancer Drug Screen. Data for the sgs1 mgt1 strain (AID 161);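 further: 0% = growth of cultures given vehicle only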; details: S. cerevisiae sgs1 mgt1 strain, at 50.0 µM, stronger effect = higher value
In short: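 Inhibition of yeast growth, normalised to vehicle-treated controls, is reported for a strain bearing genetic alterations in DNA damage repair.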

[4] = NCI Yeast Anticancer Drug Screen. Data for the cln2 rad14 strain (AID 165);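 further: 0% = growth equal to vehicle treated cultures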; details: S. cerevisiae cln2 rad14 strain, at 50.0 µM, stronger effect = higher value
In short: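 The screen exposed genetically defined yeast (cln2 rad14) to test compounds and scored growth inhibition relative to vehicle-treated controls.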

[5] = NCI Yeast Anticancer Drug Screen. Data for the bub3 strain (AID 167); details: S. cerevisiae bub3 mutant strain, at 50.0 µM, stronger effect = higher value
In short: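 Screening used yeast with an engineered genetic alteration affecting cell cycle control. Compound-exposed cultures were compared with vehicle cultures, and reduced growth was taken as inhibition.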

[6] = NCI Yeast Anticancer Drug Screen. Data for the mlh1 rad18 strain (AID 175); details: S. cerevisiae mlh1 rad18 strain growth inhibition; at 50.0 µM; stronger effect = higher value
In short: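 Compound-treated yeast growth, normalised to vehicle controls. Strain bears defined DNA repair mutations.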

Measured: growth inhibition

CC[N+]1(C)CCC(CN2c3ccccc3Sc3ccccc32)C1 (stereo unspecified)
inactive: [1] 31.4% | [2] 22.6% | [3] 38.5% | [4] -2.65% | [5] 6% | [6] 43.3%

Cc1cc(Cl)ccc1C1OC(=O)c2c1ccc1ccccc21 (stereo unspecified)
inactive: [1] 16.9% | [2] 6.8% | [3] -6.25% | [4] 15.6% | [5] 7.5% | [6] 13.8%

CN(C)CC(CN(C)C)C(=O)/C=C/c1ccc(O)cc1
inactive: [1] 1.4% | [2] -2.25% | [3] 6.05% | [4] 6.35% | [5] 22.4% | [6] 5.5%

CC1C(O)CC2(C(C)C)CC12 (stereo unspecified)
inactive: [1] 4.85% | [2] -0.25% | [3] -8.7% | [4] 12.3% | [5] -18.1% | [6] -10.4%

CCC(Oc1ccc(Cl)cc1Cl)C(=O)O (stereo unspecified)
inactive: [1] -4.4% | [2] -9.8% | [3] -8.65% | [4] -8.25% | [5] -10.2% | [6] -1.75%

Cc1ccc(Cl)cc1N=C=S
inactive: [1] -22% | [2] -18.8% | [3] 6% | [4] -4.6% | [5] -38.4% | [6] -11.2%

O=[N+]([O-])c1ccc(OP(=O)(O)O)cc1
inactive: [1] -5.9% | [2] 13.3% | [3] -9.85% | [4] 20.2% | [5] 8.95% | [6] -10.2%

CC(=O)c1ccc(O)c(C=O)c1O
inactive: [1] 11.7% | [2] 9.3% | [3] 27.1% | [4] 2.65% | [5] -2.9% | [6] 31.9%

CN(C(=N)N)c1ccc(C(=O)Oc2ccc([N+](=O)[O-])cc2)cc1
inactive: [1] 14.8% | [2] 12.8% | [3] 29.6% | [4] 1.35% | [5] 15.1% | [6] 17.1%

O=c1[nH]c2cc(Cl)ccc2nc1C1=C(O)c2ccccc2C1
inactive: [1] 32% | [2] 12.7% | [3] 23.6% | [4] 3.35% | [5] 6.7% | [6] 30.6%

COc1cc(CCCCC(=O)O)cc(Br)c1OC
inactive: [1] -17.7% | [2] -1.95% | [3] 4.9% | [4] -33.7% | [5] 29.8% | [6] -3.85%

CC(Oc1ccccc1)C(=O)Nc1ccc(F)cc1 (stereo unspecified)
inactive: [1] -1% | [2] 9.5% | [3] 17.8% | [4] -11.1% | [5] 35.9% | [6] 17.6%

O=Cc1cc(C(=O)c2ccccn2)c2cc(Cl)cc(Cl)c2n1
inactive: [1] 8.05% | [2] 5.9% | [3] 5.8% | [4] -13.8% | [5] -4.3% | [6] 11.6%

CCCCOC(=O)Nc1ccccc1OCC
inactive: [1] 6.7% | [2] -19.8% | [3] -0.35% | [4] -48.4% | [5] -20.5% | [6] -11.2%

O=C(O)C(Cl)(c1ccccc1)c1ccccc1
inactive: [1] -6.5% | [2] -13% | [3] 7.5% | [4] -19.9% | [5] 3.55% | [6] -12.8%

CC(C)OC1CC1
inactive: [1] 4.65% | [2] -10.6% | [3] -10.5% | [4] 4.9% | [5] 11.7% | [6] -21%

Cc1nc2c(cnn2C)c(=O)n1-c1ccccc1Cl
inactive: [1] 21.4% | [2] 17.2% | [3] 11.8% | [4] 41% | [5] 29.9% | [6] 17.3%

COC(=O)C1CSC(C)(C)N1 (stereo unspecified)
inactive: [1] 10.6% | [2] -8.55% | [3] -1.5% | [4] -0.95% | [5] -7.35% | [6] 4.35%

CSc1nc(NC2OCC(O)C(O)C2O)c(C(C)=O)c(=O)n1C (stereo unspecified)
inactive: [1] 3.7% | [2] -7.35% | [3] 8.2% | [4] -1.95% | [5] -33.4% | [6] 4.4%

NS(=O)(=O)c1ccc(NC(=S)/N=C\c2c(O)[nH]c(=O)[nH]c2=O)cc1
inactive: [1] -13% | [2] -16.3% | [3] -18.3% | [4] 15.7% | [5] -12.6% | [6] -11%

N#CC(C#N)=NNc1ccc2cn[nH]c2c1
inactive: [1] -11.1% | [2] 28.2% | [3] 2.7% | [4] -21.1% | [5] -39.5% | [6] -1.95%

NC1=NOC(=O)C1c1ccccc1 (stereo unspecified)
inactive: [1] -19.1% | [2] -45.3% | [3] -10.2% | [4] 2.55% | [5] -9.5% | [6] -19.8%

N#Cc1c(-c2ccccc2)c[nH]c1/N=C/N
inactive: [1] -17.6% | [2] -16.8% | [3] -9.75% | [4] -10.4% | [5] -10.2% | [6] -6.5%

CCCCCCCCCCCCCCCCS(=O)(=O)N/N=c1\cc(-c2ccccc2Cl)c2ccccc2n1C
inactive: [1] -0.15% | [2] -16.9% | [3] 1.95% | [4] 6.45% | [5] -11.1% | [6] 3.35%

C[N+](C)(C)CCC(=O)CC[N+](C)(C)C
inactive: [1] 16.2% | [2] -2.2% | [3] 0.5% | [4] -24.4% | [5] 32.6% | [6] 40.9%

NC(Cc1ccc(OC(c2ccccc2)c2ccccc2)cc1)C(=O)O (stereo unspecified)
inactive: [1] 6.45% | [2] 4.9% | [3] 0.75% | [4] -10.7% | [5] -13.6% | [6] 28.8%

CCC(C)N=Cc1ccccc1O.CCC(C)N=Cc1ccccc1O.[Cu] (stereo unspecified)
inactive: [1] 33.7% | [2] -10.3% | [3] 28.4% | [4] -44.7% | [5] 2.1% | [6] 11.2%

CSCCC(NC(c1ccccc1)c1ccccc1)[P+](=O)O (stereo unspecified)
inactive: [1] -53.4% | [2] -44.8% | [3] -37.5% | [4] -5.15% | [5] -3.65% | [6] -40.1%

COc1cc(C)c(C2NC(=O)c3ccccc3N2)cc1C (stereo unspecified)
inactive: [1] 10.1% | [2] 2.8% | [3] -10.1% | [4] 17.4% | [5] -2.55% | [6] -4.55%

CCC(/C=N\O)CC
inactive: [1] -12.8% | [2] 2.6% | [3] 11.4% | [4] -4.05% | [5] -3.05% | [6] 17.1%

N#CC(C(=O)CCC(=O)C(C#N)c1c(Cl)cccc1Cl)c1c(Cl)cccc1Cl (stereo unspecified)
inactive: [1] -18.3% | [2] 7.3% | [3] -12.5% | [4] -41.5% | [5] 6.55% | [6] -11.1%

CCCOC1CC(C)C(O)C(C)C1 (stereo unspecified)
inactive: [1] 24.6% | [2] -4.15% | [3] 3.35% | [4] -10.8% | [5] -1.35% | [6] 15.5%

Cc1cccc(Cl)c1O
inactive: [1] 29.8% | [2] -7.1% | [3] 23.6% | [4] -23.8% | [5] -7.75% | [6] 18.2%

O=[N+]([O-])C(C(Cl)=C(Cl)Cl)=C(n1nnc2ccccc21)n1nnc2ccccc21
inactive: [1] 40.6% | [2] 34.9% | [3] 25.3% | [4] 27.1% | [5] 19% | [6] 21.1%

Nc1nc(N)c(N=Nc2cc(Cl)cc(Cl)c2)c(=O)[nH]1
inactive: [1] 24.2% | [2] 9.3% | [3] -12.3% | [4] -1.1% | [5] 3.15% | [6] 8.8%

CC(=O)n1oc2c(Br)cc(Br)cc2c1=O
inactive: [1] -0.75% | [2] 2.85% | [3] 3.7% | [4] -2.55% | [5] -1.05% | [6] 15.1%

c1ccc(SC(Sc2ccccc2)=C2CCC2)cc1
inactive: [1] 9.7% | [2] -8.1% | [3] 10.4% | [4] 14.8% | [5] 18% | [6] -6.35%

COc1ccc2nc3cc(Cl)ccc3c(NCCNCC(C)(C)O)c2c1
inactive: [1] 23.4% | [2] 15.8% | [3] 18.5% | [4] 63.8% | [5] 27.1% | [6] 22.1%

O=C(CSc1nnc(Cc2ccccc2)o1)Nc1ccc(Cl)cc1Cl
inactive: [1] -18.8% | [2] -41% | [3] -41.3% | [4] -10.7% | [5] -10.2% | [6] -14%

O=c1oc(-c2cccc(C[n+]3ccccc3)c2)nc2cc(Cl)ccc12
inactive: [1] -14.9% | [2] -6.8% | [3] -11.4% | [4] -0.45% | [5] -7.1% | [6] -4.75%

CC(C)=NOC(CCOC(=O)c1ccccc1)COC(=O)c1ccccc1 (stereo unspecified)
inactive: [1] -13.6% | [2] 0.1% | [3] -1.35% | [4] -10.4% | [5] -11.8% | [6] 7.75%
